These results are taken from the supplement of paper PMC12067093, “Discovery and optimisation of a covalent ligand for TRIM25 and its application to targeted protein ubiquitination” (Chemical Science, 2025).

Compound in the test: Cc1cc(ccc1-c1ccccc1)C(=O)N1CCCN(CC1)C(=O)CCl [compound 10]
Put plainly: probe-labelled cysteine peptide fold change vs DMSO (competition) (log2 fold change); higher = less target engagement (more negative = stronger competition). Particulars: THP-1, incubation time: 4 h.

Of roughly 21,000 targets only a part is listed; those with the largest changes were picked by preference.
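Also: competitive profiling in live THP-1 cells: cysteine peptides tagged with an iodoacetamide desthiobiotin (IA-DTB) probe, intensity after compound treatment relative to DMSO-treated cells.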

Sequence of UniProt P53621 (P53621 whole entry, looked up): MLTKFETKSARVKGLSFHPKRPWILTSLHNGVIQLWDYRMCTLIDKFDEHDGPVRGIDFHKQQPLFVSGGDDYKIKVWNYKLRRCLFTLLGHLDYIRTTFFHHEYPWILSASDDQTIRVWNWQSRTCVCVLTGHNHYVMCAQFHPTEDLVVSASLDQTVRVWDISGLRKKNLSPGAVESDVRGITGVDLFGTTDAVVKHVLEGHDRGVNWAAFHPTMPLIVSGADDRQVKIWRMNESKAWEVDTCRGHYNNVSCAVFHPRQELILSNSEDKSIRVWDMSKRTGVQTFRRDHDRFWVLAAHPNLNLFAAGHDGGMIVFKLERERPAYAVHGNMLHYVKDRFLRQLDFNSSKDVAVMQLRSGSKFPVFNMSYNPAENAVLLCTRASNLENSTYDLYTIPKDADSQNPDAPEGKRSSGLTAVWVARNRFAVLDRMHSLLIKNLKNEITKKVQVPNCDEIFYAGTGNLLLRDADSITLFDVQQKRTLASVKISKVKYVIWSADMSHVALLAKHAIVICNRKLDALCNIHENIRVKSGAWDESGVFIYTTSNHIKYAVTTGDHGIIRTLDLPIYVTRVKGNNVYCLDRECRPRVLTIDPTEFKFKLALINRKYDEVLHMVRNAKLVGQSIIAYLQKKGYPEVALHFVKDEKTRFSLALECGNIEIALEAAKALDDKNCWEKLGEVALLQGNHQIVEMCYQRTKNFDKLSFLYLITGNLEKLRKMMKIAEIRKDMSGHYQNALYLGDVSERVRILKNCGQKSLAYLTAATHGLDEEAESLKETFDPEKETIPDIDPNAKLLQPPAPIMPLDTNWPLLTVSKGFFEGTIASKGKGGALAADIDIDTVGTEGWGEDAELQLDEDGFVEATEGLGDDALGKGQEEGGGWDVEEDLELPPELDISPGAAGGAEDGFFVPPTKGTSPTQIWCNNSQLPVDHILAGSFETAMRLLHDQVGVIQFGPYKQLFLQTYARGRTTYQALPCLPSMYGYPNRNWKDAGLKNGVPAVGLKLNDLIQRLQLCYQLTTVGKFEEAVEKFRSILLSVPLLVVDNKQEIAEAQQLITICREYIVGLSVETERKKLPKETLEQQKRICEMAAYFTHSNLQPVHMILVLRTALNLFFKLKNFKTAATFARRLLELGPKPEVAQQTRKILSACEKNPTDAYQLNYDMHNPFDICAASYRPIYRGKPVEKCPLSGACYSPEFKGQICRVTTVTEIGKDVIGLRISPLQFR
Sequence of UniProt Q99829 (Q99829 whole entry, looked up): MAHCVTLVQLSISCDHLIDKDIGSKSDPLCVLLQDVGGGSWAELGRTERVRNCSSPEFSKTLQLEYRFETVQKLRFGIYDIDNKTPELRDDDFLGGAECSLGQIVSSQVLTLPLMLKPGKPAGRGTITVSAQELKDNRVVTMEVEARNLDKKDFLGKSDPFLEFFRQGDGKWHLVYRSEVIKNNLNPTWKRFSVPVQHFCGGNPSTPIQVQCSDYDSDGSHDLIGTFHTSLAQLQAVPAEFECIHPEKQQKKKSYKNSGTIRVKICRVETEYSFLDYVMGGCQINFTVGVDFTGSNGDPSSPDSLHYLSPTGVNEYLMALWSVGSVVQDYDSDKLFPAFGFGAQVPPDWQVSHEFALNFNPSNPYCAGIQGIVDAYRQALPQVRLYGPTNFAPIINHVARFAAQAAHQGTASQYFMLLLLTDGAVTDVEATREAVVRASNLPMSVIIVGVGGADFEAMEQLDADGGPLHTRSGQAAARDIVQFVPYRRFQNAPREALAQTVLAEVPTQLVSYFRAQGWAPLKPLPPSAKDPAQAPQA
Sequence of UniProt Q9H3G5 (Q9H3G5 whole entry, looked up): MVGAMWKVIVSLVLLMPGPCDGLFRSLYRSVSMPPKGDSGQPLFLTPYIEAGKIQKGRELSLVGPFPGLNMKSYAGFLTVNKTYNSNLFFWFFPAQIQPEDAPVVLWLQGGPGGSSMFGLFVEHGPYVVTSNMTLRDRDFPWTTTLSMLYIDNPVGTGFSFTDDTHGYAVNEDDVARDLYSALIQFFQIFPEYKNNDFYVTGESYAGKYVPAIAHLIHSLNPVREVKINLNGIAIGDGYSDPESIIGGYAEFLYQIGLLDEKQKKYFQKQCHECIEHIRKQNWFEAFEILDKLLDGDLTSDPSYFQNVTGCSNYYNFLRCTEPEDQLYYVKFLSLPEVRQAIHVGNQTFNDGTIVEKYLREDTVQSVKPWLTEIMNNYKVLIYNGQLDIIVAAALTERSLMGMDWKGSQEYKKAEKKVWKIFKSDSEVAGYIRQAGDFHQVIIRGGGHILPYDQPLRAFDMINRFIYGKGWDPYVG
Sequence of UniProt P62633 (P62633 whole entry, looked up): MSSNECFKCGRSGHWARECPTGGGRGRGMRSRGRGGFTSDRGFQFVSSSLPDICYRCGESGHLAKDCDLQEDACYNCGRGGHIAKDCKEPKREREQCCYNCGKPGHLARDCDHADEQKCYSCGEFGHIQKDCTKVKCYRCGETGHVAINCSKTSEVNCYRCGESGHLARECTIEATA
Sequence of UniProt Q9Y2B0 (Q9Y2B0 whole entry, looked up): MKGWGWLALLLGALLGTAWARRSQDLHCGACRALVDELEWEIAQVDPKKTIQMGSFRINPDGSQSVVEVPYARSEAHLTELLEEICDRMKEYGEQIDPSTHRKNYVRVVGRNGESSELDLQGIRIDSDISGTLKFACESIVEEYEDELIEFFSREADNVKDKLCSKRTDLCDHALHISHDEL
Sequence of UniProt Q15398 (Q15398 whole entry, looked up): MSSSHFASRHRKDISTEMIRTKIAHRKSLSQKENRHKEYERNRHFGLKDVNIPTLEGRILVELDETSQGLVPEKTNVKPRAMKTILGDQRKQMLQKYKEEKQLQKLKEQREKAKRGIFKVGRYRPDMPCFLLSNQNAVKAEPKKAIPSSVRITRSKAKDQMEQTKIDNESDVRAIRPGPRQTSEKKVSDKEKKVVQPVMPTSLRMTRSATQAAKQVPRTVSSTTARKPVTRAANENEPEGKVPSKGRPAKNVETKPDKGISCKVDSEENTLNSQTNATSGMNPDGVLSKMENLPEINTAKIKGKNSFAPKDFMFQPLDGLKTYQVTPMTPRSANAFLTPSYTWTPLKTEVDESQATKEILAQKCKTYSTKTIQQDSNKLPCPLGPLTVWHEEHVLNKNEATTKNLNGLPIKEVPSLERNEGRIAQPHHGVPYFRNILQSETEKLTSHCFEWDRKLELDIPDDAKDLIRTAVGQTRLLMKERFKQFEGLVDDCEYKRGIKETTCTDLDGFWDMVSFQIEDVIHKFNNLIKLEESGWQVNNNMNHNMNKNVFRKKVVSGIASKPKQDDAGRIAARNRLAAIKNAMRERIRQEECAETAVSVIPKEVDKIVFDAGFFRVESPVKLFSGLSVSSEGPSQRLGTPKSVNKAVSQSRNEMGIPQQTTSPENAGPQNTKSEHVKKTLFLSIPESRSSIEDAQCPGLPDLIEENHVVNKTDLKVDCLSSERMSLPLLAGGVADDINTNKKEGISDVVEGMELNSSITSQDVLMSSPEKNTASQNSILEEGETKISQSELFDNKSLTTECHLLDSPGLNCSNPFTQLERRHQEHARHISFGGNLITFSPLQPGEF
Sequence of UniProt Q9UJU6 (Q9UJU6 whole entry, looked up): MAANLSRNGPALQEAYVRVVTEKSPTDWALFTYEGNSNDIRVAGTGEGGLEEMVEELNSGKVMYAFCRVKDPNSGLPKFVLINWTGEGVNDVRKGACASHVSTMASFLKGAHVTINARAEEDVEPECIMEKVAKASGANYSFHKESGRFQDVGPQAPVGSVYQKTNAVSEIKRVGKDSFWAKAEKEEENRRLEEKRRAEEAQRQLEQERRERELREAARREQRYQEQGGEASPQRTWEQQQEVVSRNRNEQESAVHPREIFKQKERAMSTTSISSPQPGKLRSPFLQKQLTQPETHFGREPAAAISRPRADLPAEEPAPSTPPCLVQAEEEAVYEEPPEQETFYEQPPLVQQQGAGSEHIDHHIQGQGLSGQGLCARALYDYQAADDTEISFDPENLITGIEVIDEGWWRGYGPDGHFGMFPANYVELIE
Sequence of UniProt Q58WW2 (Q58WW2 whole entry, looked up): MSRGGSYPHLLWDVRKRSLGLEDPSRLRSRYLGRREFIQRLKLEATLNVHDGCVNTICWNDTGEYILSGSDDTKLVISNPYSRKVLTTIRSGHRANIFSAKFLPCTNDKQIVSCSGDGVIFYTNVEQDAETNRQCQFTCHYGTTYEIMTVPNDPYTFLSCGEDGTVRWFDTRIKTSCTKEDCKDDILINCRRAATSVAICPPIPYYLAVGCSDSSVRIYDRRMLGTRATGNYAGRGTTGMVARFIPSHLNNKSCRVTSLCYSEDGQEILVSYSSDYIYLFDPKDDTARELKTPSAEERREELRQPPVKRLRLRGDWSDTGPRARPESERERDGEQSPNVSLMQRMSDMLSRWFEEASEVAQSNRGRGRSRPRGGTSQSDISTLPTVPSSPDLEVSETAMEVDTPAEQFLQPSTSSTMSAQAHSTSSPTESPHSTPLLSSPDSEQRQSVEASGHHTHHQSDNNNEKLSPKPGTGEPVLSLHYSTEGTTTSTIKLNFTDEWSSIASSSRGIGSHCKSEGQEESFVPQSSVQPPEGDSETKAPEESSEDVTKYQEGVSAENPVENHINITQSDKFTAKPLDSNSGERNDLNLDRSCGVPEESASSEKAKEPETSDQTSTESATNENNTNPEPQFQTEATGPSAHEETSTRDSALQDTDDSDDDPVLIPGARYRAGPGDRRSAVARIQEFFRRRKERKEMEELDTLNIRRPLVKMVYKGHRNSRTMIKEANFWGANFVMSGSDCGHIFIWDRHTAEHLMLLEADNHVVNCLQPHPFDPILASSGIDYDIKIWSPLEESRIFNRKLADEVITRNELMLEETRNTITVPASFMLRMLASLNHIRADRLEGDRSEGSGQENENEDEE
Sequence of UniProt P21291 (P21291 whole entry, looked up): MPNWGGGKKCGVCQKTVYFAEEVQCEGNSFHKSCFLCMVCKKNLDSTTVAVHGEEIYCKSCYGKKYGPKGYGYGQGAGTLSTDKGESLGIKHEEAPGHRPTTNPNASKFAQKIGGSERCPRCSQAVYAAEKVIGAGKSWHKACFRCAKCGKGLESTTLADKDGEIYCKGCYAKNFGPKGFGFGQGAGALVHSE

Regarding “DDX27_Q96GQ7_248_ACIPVGLLGK (UniProt Q96GQ7)”, the “probe-labelled cysteine peptide fold change” value by setting is: (10 µM) 0.238; (50 µM) -0.122.
For “DDX5_P17844_191_ELAQQVQQVAAEYCR (UniProt P17844)”, in that order: 0.115 and -0.161.
As to “CPNE1_Q99829_4+14_AHCVTLVQLSISCDHLIDK (UniProt Q99829)”, the “probe-labelled cysteine peptide fold change” value (10 µM) was -0.148 and the “probe-labelled cysteine peptide fold change” value (50 µM) is -0.173.
“DDX24_Q9GZR7_570_IHCETDEK (UniProt Q9GZR7)”: the “probe-labelled cysteine peptide fold change” value is, setting by setting: (10 µM) -0.15; (50 µM) 0.261.
“CPSF3_Q9UKF6_626_RLEIMLQDIFGEDCVSVK (UniProt Q9UKF6)”: the “probe-labelled cysteine peptide fold change” value by setting is: (10 µM) -0.0218; (50 µM) 0.198.
Turning to “CPVL_Q9H3G5_320_CTEPEDQLYYVK (UniProt Q9H3G5)”, the “probe-labelled cysteine peptide fold change” value runs as follows: (10 µM) -0.128; (50 µM) -0.131.
For “DCAF6_Q58WW2_513_GIGSHCK (UniProt Q58WW2)”, in that order: -0.205 and -0.361.
As to “COL15A1_P39059_965_GAIFPIPVRPHCK (UniProt P39059)”, the “probe-labelled cysteine peptide fold change” value (10 µM) is -0.0948 and the “probe-labelled cysteine peptide fold change” value (50 µM) was found to be 0.0369.
Turning to “COLGALT1_Q8NBJ5_369_ALQAQEIECR (UniProt Q8NBJ5)”, the “probe-labelled cysteine peptide fold change” value (10 µM) stood at 0.0256 and the “probe-labelled cysteine peptide fold change” value (50 µM) turned out to be 0.125.
Take “DHX9_Q08211_608+612_KDKDDDGGEDDDANCNLICGDEYGPETR (UniProt Q08211)”: the “probe-labelled cysteine peptide fold change” value by setting is: (10 µM) -0.761; (50 µM) -0.243.
Consider “CTU1_Q7Z7A3_144_SCCTFCGVLR (UniProt Q7Z7A3)”, for which the “probe-labelled cysteine peptide fold change” value (10 µM) was -0.353 and the “probe-labelled cysteine peptide fold change” value (50 µM) was -1.17.
Regarding “COPE_O14579_212_CSPTLLLLNGQAACHMAQGR (UniProt O14579)”, the “probe-labelled cysteine peptide fold change” value (10 µM) was 0.0619 and the “probe-labelled cysteine peptide fold change” value (50 µM) turned out to be 0.054.
On to “CORO7_P57737_790_TECDVREVELMR (UniProt P57737)”, for which the “probe-labelled cysteine peptide fold change” value (10 µM) was -0.178 and the “probe-labelled cysteine peptide fold change” value (50 µM) was -0.995.
As for “CSRP1_P21291_167_GLESTTLADKDGEIYCK (UniProt P21291)”, the “probe-labelled cysteine peptide fold change” value (10 µM) was -0.0814 and the “probe-labelled cysteine peptide fold change” value (50 µM) was -1.06.
“CSE1L_P55060_344_NLFEDQNTLTSICEK (UniProt P55060)”: the “probe-labelled cysteine peptide fold change” value is -0.186 (10 µM) and -0.107 (50 µM).
“DIS3L2_Q8IYB7_196_LSVCVSEK (UniProt Q8IYB7)”: the “probe-labelled cysteine peptide fold change” value is -0.124 (10 µM) and 0.0776 (50 µM).
For “CUL9_Q8IWT3_76_AEHILMWLSAPEVYANCPGLLGER (UniProt Q8IWT3)”, the “probe-labelled cysteine peptide fold change” value was 0.0237 (10 µM) and -0.0123 (50 µM).
On to “DBNL_Q9UJU6-3_256_NEQGSTCASLQESAVHPR (UniProt Q9UJU6)”, for which the “probe-labelled cysteine peptide fold change” value was -0.341 (10 µM) and -0.167 (50 µM).
With “DDX39A_O00148_62_AIVDCGFEHPSEVQHECIPQAILGMDVLCQAK (UniProt O00148)”, the “probe-labelled cysteine peptide fold change” value is, setting by setting: (10 µM) 0.144; (50 µM) 0.0705.
“CNPY2_Q9Y2B0_28_SQDLHCGACR (UniProt Q9Y2B0)”: the “probe-labelled cysteine peptide fold change” value was -0.272 (10 µM) and -0.187 (50 µM).
“DLGAP5_Q15398_129_YRPDMPCFLLSNQNAVK (UniProt Q15398)”: the “probe-labelled cysteine peptide fold change” value is -0.0877 (10 µM) and -1.31 (50 µM).
For “DENND3_A2RUS2_499_LTDTAGCR (UniProt A2RUS2)”, in that order: -0.198 and -0.918.
In the case of “COPA_P53621_1148_KILSACEK (UniProt P53621)”, the “probe-labelled cysteine peptide fold change” value was -0.212 (10 µM) and -1.12 (50 µM).
Consider “DDX55_Q8NHQ9_161_AEGLDLASCVR (UniProt Q8NHQ9)”, for which the “probe-labelled cysteine peptide fold change” value reads like this: (10 µM) 0.187; (50 µM) 0.31.
For “CNBP_P62633_150_CGETGHVAINCSK (UniProt P62633)”, the “probe-labelled cysteine peptide fold change” value by setting is: (10 µM) -0.103; (50 µM) 0.0483.
“COG1_Q8WTW3_625_LCQSLGELCPHLK (UniProt Q8WTW3)”: the “probe-labelled cysteine peptide fold change” value was -0.144 (10 µM) and -0.347 (50 µM).
